{"source": "PubChem BioAssay (NCI)", "experiment": "NCI Yeast Anticancer Drug Screen. Data for the rad18 strain (AID 177)", "conditions": "S. cerevisiae rad18 mutant growth inhibition, active compounds read high", "method": "Growth inhibition of yeast strains with defined genetic alterations is measured as a screen for potential anti-cancer activity. Selected strains with alterations in DNA damage repair or cell cycle control were exposed to compounds and growth inhibition was measured relative to vehicle treated controls. The strain used in this assay is rad18", "note": "Compounds without any hit were thinned out: in the full panel of roughly 79,000, 15% have a hit. A number with no mark means an inactive call. Activity calls are given as the source filed them. Cut-off read from the data, not from the text of the source: active = growth inhibition above about 70%; inactive = the rest."}
{"smiles": "CN(C)Cc1cccc(CN(C)C)[c]1[Sn]([Br])([c]1ccccc1)[c]1ccccc1", "values": [{"measurement": "growth inhibition", "setting": "at 1.2 µM", "value": 42, "unit": "%"}, {"measurement": "growth inhibition", "setting": "at 3.7 µM", "value": 67, "unit": "%"}, {"measurement": "growth inhibition", "setting": "at 11.0 µM", "value": "74% (active)"}, {"measurement": "growth inhibition", "setting": "at 33.0 µM", "value": "82% (active)"}, {"measurement": "growth inhibition", "setting": "at 100.0 µM", "value": "97% (active)"}]}
{"smiles": "c1ccc(N2N=C3N(c4ccccc4)C2N3c2ccccc2)cc1", "values": [{"measurement": "growth inhibition", "setting": "at 1.2 µM", "value": 12, "unit": "%"}, {"measurement": "growth inhibition", "setting": "at 3.7 µM", "value": 10, "unit": "%"}, {"measurement": "growth inhibition", "setting": "at 11.0 µM", "value": -3, "unit": "%"}, {"measurement": "growth inhibition", "setting": "at 33.0 µM", "value": 60, "unit": "%"}, {"measurement": "growth inhibition", "setting": "at 100.0 µM", "value": "94% (active)"}]}
{"smiles": "C(=N/NC1=NCCN1)/c1c2ccccc2c(/C=N\\NC2=NCCN2)c2ccccc12", "values": [{"measurement": "growth inhibition", "setting": "at 1.2 µM", "value": -3, "unit": "%"}, {"measurement": "growth inhibition", "setting": "at 3.7 µM", "value": -6, "unit": "%"}, {"measurement": "growth inhibition", "setting": "at 11.0 µM", "value": 4, "unit": "%"}, {"measurement": "growth inhibition", "setting": "at 33.0 µM", "value": "78% (active)"}, {"measurement": "growth inhibition", "setting": "at 100.0 µM", "value": "92% (active)"}]}
{"smiles": "Clc1cc(Cc2ccc(N=C/C=C/c3ccccc3)c(Cl)c2)ccc1N=C/C=C\\c1ccccc1", "values": [{"measurement": "growth inhibition", "setting": "at 1.2 µM", "value": 1, "unit": "%"}, {"measurement": "growth inhibition", "setting": "at 3.7 µM", "value": -11, "unit": "%"}, {"measurement": "growth inhibition", "setting": "at 11.0 µM", "value": -20, "unit": "%"}, {"measurement": "growth inhibition", "setting": "at 33.0 µM", "value": -25, "unit": "%"}, {"measurement": "growth inhibition", "setting": "at 100.0 µM", "value": 24, "unit": "%"}]}
{"smiles": "O=Nn1c2ccccc2c2ccccc21", "values": [{"measurement": "growth inhibition", "setting": "at 1.2 µM", "value": 9, "unit": "%"}, {"measurement": "growth inhibition", "setting": "at 3.7 µM", "value": 7, "unit": "%"}, {"measurement": "growth inhibition", "setting": "at 11.0 µM", "value": -9, "unit": "%"}, {"measurement": "growth inhibition", "setting": "at 33.0 µM", "value": 24, "unit": "%"}, {"measurement": "growth inhibition", "setting": "at 100.0 µM", "value": "86% (active)"}]}
{"smiles": "N#CSC1CCCCNC1=O", "note": "(stereo not given)", "values": [{"measurement": "growth inhibition", "setting": "at 1.2 µM", "value": 12, "unit": "%"}, {"measurement": "growth inhibition", "setting": "at 3.7 µM", "value": 33, "unit": "%"}, {"measurement": "growth inhibition", "setting": "at 11.0 µM", "value": "82% (active)"}, {"measurement": "growth inhibition", "setting": "at 33.0 µM", "value": "94% (active)"}, {"measurement": "growth inhibition", "setting": "at 100.0 µM", "value": "98% (active)"}]}
{"smiles": "CCOC(=O)CNC(=O)c1[nH]cnc1/N=N/N(C)C", "values": [{"measurement": "growth inhibition", "setting": "at 1.2 µM", "value": 0, "unit": "%"}, {"measurement": "growth inhibition", "setting": "at 3.7 µM", "value": -11, "unit": "%"}, {"measurement": "growth inhibition", "setting": "at 11.0 µM", "value": -13, "unit": "%"}, {"measurement": "growth inhibition", "setting": "at 33.0 µM", "value": -3, "unit": "%"}, {"measurement": "growth inhibition", "setting": "at 100.0 µM", "value": "98% (active)"}]}
{"smiles": "Nc1ccc(S(=O)(=O)Nc2ccc(Nc3c4ccccc4nc4ccccc34)cc2)cc1", "values": [{"measurement": "growth inhibition", "setting": "at 1.2 µM", "value": 17, "unit": "%"}, {"measurement": "growth inhibition", "setting": "at 3.7 µM", "value": 11, "unit": "%"}, {"measurement": "growth inhibition", "setting": "at 11.0 µM", "value": 6, "unit": "%"}, {"measurement": "growth inhibition", "setting": "at 33.0 µM", "value": 6, "unit": "%"}, {"measurement": "growth inhibition", "setting": "at 100.0 µM", "value": 58, "unit": "%"}]}
